Experimental data from PubChem BioAssay (NCI).
The panel holds about 83,000 compounds, 20% with a hit somewhere; the sample as a whole holds those more often.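 Interpretation: 100, growth as untreated; towards 0, rising growth inhibition; 0, no net growth; 0 to -100, cell death. Compounds scoring below 10 were considered active.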 Active and inactive are the calls of the source.

Each compound was assayed on SK-MEL-2 melanoma (assay: NCI-60 one-dose screen, 48 h (100 = growth as untreated, 0 = no growth, -100 = all killed)). Settings: 10 µM unless noted.
With `O=C(Oc1ccccc1)c1ccccc1Cl` the growth was 123% (inactive). With `COc1ccc(-c2nc(SCC(C)C)nc(Nc3ccc(C(=O)O)cc3)c2C#N)cc1` the growth was 57.9% (inactive). For `C[C@@H](c1ccc2c(c1)[nH]c1ccc(Cl)cc12)c1nc2ccccc2[nH]1`, the growth was 108% (inactive). For `Cc1nnc(/N=C2\NC(=O)/C(=C/C=C/c3ccccc3)S2)s1`, the growth was 57.7% (inactive). For `CCOc1ccccc1/C=N\N=C(N/N=C/c1ccccc1OCC)N/N=C/c1ccccc1OCC`, the growth was 4.07% (active). With `CCOC(=O)CSSCC(=O)OCC` the growth was 111% (inactive). With `O=C(O)c1ccc(Br)nc1` the growth was 96.1% (inactive). `O=C(O)c1ccc(-c2nn(-c3ccc(C(=O)O)cc3)cc2CNc2ccc(Br)cc2)cc1` was tested, and the growth was 94.4% (inactive). `NC(N)=N/N=C/c1cccc(Br)c1` was tested, and the growth was 103% (inactive). With `C=CCNC(=S)NNc1ccc([N+](=O)[O-])cn1` the growth was 94.4% (inactive). In the case of `CCCC(=O)Nc1ccccc1C(=O)O`, the growth was 100% (inactive). `O=C(/C=C1\C(=O)N(Cc2ccc([N+](=O)[O-])cc2)c2ccccc21)c1ccc(OCCN2CCCCC2)cc1` was tested, and the growth was -29.1% (active). With `COc1cc2cc3cc4cc(OC)c(OC)cc4c(C)[n+]3cc2cc1OC` (tested in a mixture with another compound) the growth was 69.5% (inactive). For `COc1ccc(-c2nc(N)n(C(=S)Nc3ccccc3)n2)cc1`, the growth was 101% (inactive). For `Nc1ccc(N=Nc2ccccc2)c2cc(S(=O)(=O)O)ccc12`, the growth was 91.1% (inactive). `O=C(C(=O)N1CCOCC1)c1ccc(O[C@H]2O[C@H](CO)[C@@H](O)[C@H](O)[C@@H]2O)cc1` was tested, and the growth was 107% (inactive). `O=C(/C=C1\C(=O)N(Cc2ccccc2)c2ccccc21)c1ccc(OCCN2CCCCC2)cc1` was tested, and the growth was 88.6% (inactive). `CCCCCCNC(=O)Oc1ccc(/C(=C(/C)Cc2ccc(OC)cc2)c2ccc(OCCN(C)C)cc2)cc1` was tested, and the growth was 111% (inactive). In the case of `COc1ccc(-c2nc(SCC(C)C)nc(Nc3ccc(C)cc3)c2C#N)cc1`, the growth was 107% (inactive). For `CCOC(=O)C1CCCN1C(=O)C1(NC(C)=O)CCCC1` (stereo not given), the growth was 110% (inactive). For `CCOC(=O)C1=NN(c2ccccc2)C2=NC(=O)/C(=C\c3cn(-c4ccccc4)nc3-c3cc4ccccc4o3)C(=O)N12`, the growth was 99.3% (inactive). For `CC1=C(C)C[C@]2(C(=O)O[C@H]3CCCC[C@@H]32)[S@](=O)C1`, the growth was 86.3% (inactive). In the case of `CC(=N\N=C(N)N)/C(=N/N=C(N)N)c1ccccc1`, the growth was 84.6% (inactive). `O=C1/C(=C\c2cn(-c3nc(N4CCOCC4)nc(N4CCOCC4)n3)c3ccccc23)c2ccccc2N1c1c(Cl)cccc1Cl` was tested, and the growth was 74% (inactive). `Cc1ccc(CC(=O)O)c(C)c1` was tested, and the growth was 95.5% (inactive). For `N=C(N)N=Nc1ccc(NN=C(N)N)cc1`, the growth was 105% (inactive). In the case of `CCCNC(=O)Oc1ccc(/C(=C(/C)Cc2ccc(OC)cc2)c2ccc(OCCN3CCCCC3)cc2)cc1`, the growth was 99.5% (inactive). In the case of `CCCCN(CCCC)CCCNc1c2c(nc3ccc(Cl)cc13)CCCC2`, the growth was 101% (inactive). For `CCCCCCCCCCN1CC2CCCCC2C1` (stereo not given), the growth was 95.2% (inactive). `N=C(N)N=Nc1ccc(NN=C(N)N)c2ccccc12` was tested, and the growth was 104% (inactive). `Cc1c(Cc2ccccc2)c(=O)oc2c(C)c(OCC(=O)n3nc(C#N)cc3N)ccc12` was tested, and the growth was 98.9% (inactive). `CC(=O)OCC1O[C@@H](OC(C)=O)[C@@H](NC(=O)NS(=O)(=O)c2ccccc2)C(OC(C)=O)[C@@H]1OC(C)=O` (stereo not given in full) was tested, and the growth was -51.6% (active). In the case of `CC(=O)Nc1nc(C)c(C(=O)N/N=C/N2CCCCC2)s1`, the growth was 15.3% (inactive). In the case of `Cc1ccc(NCc2cn(-c3ccc(C(=O)O)cc3)nc2-c2ccc(C(=O)O)cc2)cc1`, the growth was 94.3% (inactive). In the case of `CC(C)CSc1nc(-c2ccc(F)cc2)c(C#N)c(N2CCCCC2)n1`, the growth was 85.5% (inactive). For `COc1ccc(/C=N/c2cc(C(C)(C)C)nn2-c2ccccc2)cc1`, the growth was 124% (inactive). For `CC[C@H](Nc1ncnc2nc[nH]c12)c1nc2cccc(NCc3ccc(C(=O)NO)nc3)c2c(=O)n1-c1ccccc1`, the growth was 55.6% (inactive). For `COc1ccc(CN2C(=O)/C(=C\C(=O)c3ccc(OCCN4CCCC4)cc3)c3ccccc32)cc1`, the growth was 103% (inactive). `COC1=C(OC)C(=O)c2ccccc2C1=O` was tested, and the growth was 107% (inactive). With `CCC(C)C1NC(=O)C(CC(C)C)NC(=O)C(C)NC(=O)C(C(C)C)NC(=O)C(CCCCN)NC(=O)C(CC(C)C)NC(=O)C(C(C)C)NC(=O)[C@H](C)NC(=O)C(C(C)CC)NC(=O)C(CCCN=C(N)N)NC(=O)C(CCCCN)NC(=O)C(CCCN=C(N)N)NC(=O)C(CCCCN)NC(=O)C([C@H](C)CC)NC(=O)C(CCCCN)NC1=O` (stereo not given in full) the growth was 37.3% (inactive).

These compounds were tested on EKVX NSCLC in the same assay as above. Settings: 10 µM.
With `O=C(Oc1ccccc1)c1ccccc1Cl` the growth was 99.6% (inactive). `COc1ccc(-c2nc(SCC(C)C)nc(Nc3ccc(C(=O)O)cc3)c2C#N)cc1` was tested, and the growth was 90.7% (inactive). In the case of `C[C@@H](c1ccc2c(c1)[nH]c1ccc(Cl)cc12)c1nc2ccccc2[nH]1`, the growth was 92.6% (inactive). With `Cc1nnc(/N=C2\NC(=O)/C(=C/C=C/c3ccccc3)S2)s1` the growth was 67.1% (inactive). In the case of `CCOc1ccccc1/C=N\N=C(N/N=C/c1ccccc1OCC)N/N=C/c1ccccc1OCC`, the growth was 14.2% (inactive). For `CCOC(=O)CSSCC(=O)OCC`, the growth was 105% (inactive). With `O=C(O)c1ccc(Br)nc1` the growth was 95.6% (inactive). For `O=C(O)c1ccc(-c2nn(-c3ccc(C(=O)O)cc3)cc2CNc2ccc(Br)cc2)cc1`, the growth was 101% (inactive). In the case of `NC(N)=N/N=C/c1cccc(Br)c1`, the growth was 103% (inactive). In the case of `C=CCNC(=S)NNc1ccc([N+](=O)[O-])cn1`, the growth was 99.9% (inactive). In the case of `CCCC(=O)Nc1ccccc1C(=O)O`, the growth was 96.4% (inactive). In the case of `O=C(/C=C1\C(=O)N(Cc2ccc([N+](=O)[O-])cc2)c2ccccc21)c1ccc(OCCN2CCCCC2)cc1`, the growth was 1.78% (active). For `COc1cc2cc3cc4cc(OC)c(OC)cc4c(C)[n+]3cc2cc1OC` (tested in a mixture with another compound), the growth was 60.8% (inactive). `COc1ccc(-c2nc(N)n(C(=S)Nc3ccccc3)n2)cc1` was tested, and the growth was 96.3% (inactive). For `Nc1ccc(N=Nc2ccccc2)c2cc(S(=O)(=O)O)ccc12`, the growth was 105% (inactive). In the case of `O=C(C(=O)N1CCOCC1)c1ccc(O[C@H]2O[C@H](CO)[C@@H](O)[C@H](O)[C@@H]2O)cc1`, the growth was 116% (inactive). In the case of `O=C(/C=C1\C(=O)N(Cc2ccccc2)c2ccccc21)c1ccc(OCCN2CCCCC2)cc1`, the growth was 64.2% (inactive). With `CCCCCCNC(=O)Oc1ccc(/C(=C(/C)Cc2ccc(OC)cc2)c2ccc(OCCN(C)C)cc2)cc1` the growth was 78.1% (inactive). For `COc1ccc(-c2nc(SCC(C)C)nc(Nc3ccc(C)cc3)c2C#N)cc1`, the growth was 72.8% (inactive). In the case of `CCOC(=O)C1CCCN1C(=O)C1(NC(C)=O)CCCC1` (stereo not given), the growth was 100% (inactive). In the case of `CCOC(=O)C1=NN(c2ccccc2)C2=NC(=O)/C(=C\c3cn(-c4ccccc4)nc3-c3cc4ccccc4o3)C(=O)N12`, the growth was 90.2% (inactive). In the case of `CC1=C(C)C[C@]2(C(=O)O[C@H]3CCCC[C@@H]32)[S@](=O)C1`, the growth was 109% (inactive). With `CC(=N\N=C(N)N)/C(=N/N=C(N)N)c1ccccc1` the growth was 68.6% (inactive). With `O=C1/C(=C\c2cn(-c3nc(N4CCOCC4)nc(N4CCOCC4)n3)c3ccccc23)c2ccccc2N1c1c(Cl)cccc1Cl` the growth was 61% (inactive). In the case of `Cc1ccc(CC(=O)O)c(C)c1`, the growth was 109% (inactive). In the case of `N=C(N)N=Nc1ccc(NN=C(N)N)cc1`, the growth was 36.3% (inactive). In the case of `CCCNC(=O)Oc1ccc(/C(=C(/C)Cc2ccc(OC)cc2)c2ccc(OCCN3CCCCC3)cc2)cc1`, the growth was 76.6% (inactive). `CCCCN(CCCC)CCCNc1c2c(nc3ccc(Cl)cc13)CCCC2` was tested, and the growth was 95.5% (inactive). For `CCCCCCCCCCN1CC2CCCCC2C1` (stereo not given), the growth was 63% (inactive). With `N=C(N)N=Nc1ccc(NN=C(N)N)c2ccccc12` the growth was 116% (inactive). `Cc1c(Cc2ccccc2)c(=O)oc2c(C)c(OCC(=O)n3nc(C#N)cc3N)ccc12` was tested, and the growth was 97.7% (inactive). For `CC(=O)OCC1O[C@@H](OC(C)=O)[C@@H](NC(=O)NS(=O)(=O)c2ccccc2)C(OC(C)=O)[C@@H]1OC(C)=O` (stereo not given in full), the growth was 96.4% (inactive). In the case of `CC(=O)Nc1nc(C)c(C(=O)N/N=C/N2CCCCC2)s1`, the growth was 112% (inactive). For `Cc1ccc(NCc2cn(-c3ccc(C(=O)O)cc3)nc2-c2ccc(C(=O)O)cc2)cc1`, the growth was 106% (inactive). `CC(C)CSc1nc(-c2ccc(F)cc2)c(C#N)c(N2CCCCC2)n1` was tested, and the growth was 93.4% (inactive). With `COc1ccc(/C=N/c2cc(C(C)(C)C)nn2-c2ccccc2)cc1` the growth was 104% (inactive). `CC[C@H](Nc1ncnc2nc[nH]c12)c1nc2cccc(NCc3ccc(C(=O)NO)nc3)c2c(=O)n1-c1ccccc1` was tested, and the growth was 77.1% (inactive). With `COc1ccc(CN2C(=O)/C(=C\C(=O)c3ccc(OCCN4CCCC4)cc3)c3ccccc32)cc1` the growth was 96.4% (inactive). For `COC1=C(OC)C(=O)c2ccccc2C1=O`, the growth was 97.8% (inactive). With `CCC(C)C1NC(=O)C(CC(C)C)NC(=O)C(C)NC(=O)C(C(C)C)NC(=O)C(CCCCN)NC(=O)C(CC(C)C)NC(=O)C(C(C)C)NC(=O)[C@H](C)NC(=O)C(C(C)CC)NC(=O)C(CCCN=C(N)N)NC(=O)C(CCCCN)NC(=O)C(CCCN=C(N)N)NC(=O)C(CCCCN)NC(=O)C([C@H](C)CC)NC(=O)C(CCCCN)NC1=O` (stereo not given in full) the growth was 15.3% (inactive).
